Assay results: PubChem BioAssay (NCATS)
Inconclusive results are not listed. Calls of active or inactive are those of the source. Calls follow the shape of the dose curve; as a rule, active = well fitted curve in the direction sought with a large enough effect; inconclusive = small, poorly fitted or top-dose-only effect, or another doubt; inactive = no such curve, though single readings can be large; an effect the other way counts as inactive or inconclusive.

Tests used:
[1] = tested on: WaGa; assay: qHTS assay to identify novel small-molecules to repurpose for Merkel cell carcinoma treatment (AID 1296009); conditions: MCC and control cell lines, CellTiter-Glo viability, 72 h; series mostly up to 46 µM; also: nearly all actives have a fitted effect of over 60% in size
How it was run: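 Cells exposed to NPC (8-point) and MIPE (11-point) compound dilutions for 72 hr at 37 degree celsius; viability read by CellTiter-Glo luminescence, normalized to no-cell and DMSO in-plate controls.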

[2] = tested on: C33A; assay: Primary qHTS to identify gynecologic anti-cancer compounds using libraries of approved drugs and bioactive compounds (AID 1345084); conditions: Gynecologic cancer cell panel viability, ATPlite luminescence, 48 h; series mostly up to 57.5 µM; also: nearly all actives have a fitted effect of over 55% in size
How it was run: (§1)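 In this quantitative HTS, cell killing is estimated from loss of ATP-dependent luciferase light. Cells see five compound concentrations over a 48 h exposure.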

[3] = tested on: CAOV3; assay: as above; conditions: Gynecologic cancer cell panel viability, ATPlite luminescence, 48 h; series mostly up to 57.5 µM
How it was run: as §1

[4] = tested on: CASKI; assay: as above; conditions: Gynecologic cancer cell panel viability, ATPlite luminescence, 48 h; series mostly up to 57.5 µM
How it was run: as §1

[5] = tested on: Es-2; assay: as above; conditions: Gynecologic cancer cell panel viability, ATPlite luminescence, 48 h; series mostly up to 57.5 µM
How it was run: as §1

[6] = tested on: HeLa; assay: as above; conditions: Gynecologic cancer cell panel viability, ATPlite luminescence, 48 h; series mostly up to 57.5 µM
How it was run: as §1

[7] = tested on: Hek293T; assay: as above; conditions: Gynecologic cancer cell panel viability, ATPlite luminescence, 48 h, control line for the selectivity index; series mostly up to 57.5 µM
How it was run: as §1

[8] = tested on: JEG-3; assay: as above; conditions: Gynecologic cancer cell panel viability, ATPlite luminescence, 48 h; series mostly up to 57.5 µM
How it was run: as §1

[9] = tested on: OV90; assay: as above; conditions: Gynecologic cancer cell panel viability, ATPlite luminescence, 48 h; series mostly up to 57.5 µM
How it was run: as §1

[10] = tested on: PA-1; assay: as above; conditions: Gynecologic cancer cell panel viability, ATPlite luminescence, 48 h; series mostly up to 57.5 µM
How it was run: as §1
% is scaled to controls: 0 for no effect and ±100 for the full control effect.

NNc1nnc(NN)c2ccccc12
inactive: outcome [1] | outcome [2] | outcome [3] | outcome [4] | outcome [5] | outcome [6] | outcome [7] | outcome [8] | Potency [9] | outcome [10]

CCOC(=O)OC(C)OC(=O)[C@@H]1N2C(=O)[C@@H](NC(=O)[C@H](N)c3ccccc3)[C@H]2SC1(C)C (stereo not given in full)
inactive: outcome [1] | outcome [2] | outcome [3] | outcome [4] | outcome [5] | outcome [6] | outcome [7] | outcome [8] | Potency [9] | outcome [10]

CCN(CC)CC1CCCCN1CC(=O)N1c2ccccc2C(=O)Nc2cccnc21 (stereo not given)
inactive: outcome [1] | outcome [2] | outcome [3] | outcome [4] | outcome [5] | outcome [6] | outcome [7] | outcome [8] | Potency [9] | outcome [10]

CC(=O)NS(=O)(=O)c1ccc(N)cc1
inactive: outcome [1] | outcome [2] | outcome [3] | outcome [4] | outcome [5] | outcome [6] | outcome [7] | outcome [8] | Potency [9] | outcome [10]

Cc1cc(C)nc(NS(=O)(=O)c2ccc(N)cc2)n1
inactive: outcome [1] | outcome [2] | outcome [3] | outcome [4] | outcome [5] | outcome [6] | outcome [7] | outcome [8] | Potency [9] | outcome [10]

CC(CN(C)C)C(C)(O)Cc1ccc(Cl)cc1 (stereo not given)
inactive: outcome [1] | outcome [2] | outcome [3] | outcome [4] | outcome [5] | outcome [6] | outcome [7] | outcome [8] | Potency [9] | outcome [10]

CCN(CC)CCOC(=O)C(c1ccccc1)c1ccccc1
inactive: outcome [1] | outcome [2] | outcome [3] | outcome [4] | outcome [5] | outcome [6] | outcome [7] | outcome [8] | Potency [9] | outcome [10]

CCCCCC(C)N (stereo not given)
inactive: outcome [1] | outcome [2] | outcome [3] | outcome [4] | outcome [5] | outcome [6] | outcome [7] | outcome [8] | Potency [9] | outcome [10]

Nc1ccncc1N
inactive: outcome [1] | outcome [2] | outcome [3] | outcome [4] | outcome [5] | outcome [6] | outcome [7] | outcome [8] | Potency [9] | outcome [10]

O=C1CC[C@@H](C(=O)O)N1
inactive: outcome [1] | outcome [2] | outcome [3] | outcome [4] | outcome [5] | outcome [6] | outcome [7] | outcome [8] | Potency [9] | outcome [10]

Cn1cc(C(=O)[C@@H]2CCc3nc[nH]c3C2)c2ccccc21
inactive: outcome [1] | outcome [2] | outcome [3] | outcome [4] | outcome [5] | outcome [6] | outcome [7] | outcome [8] | Potency [9] | outcome [10]

CC(C)(C)C(=O)OCOC(=O)[C@@H]1N2C(=O)[C@@H](NC(=O)[C@H](N)c3ccccc3)[C@H]2SC1(C)C
inactive: outcome [1] | outcome [2] | outcome [3] | outcome [4] | outcome [5] | outcome [6] | outcome [7] | outcome [8] | Potency [9] | outcome [10]

O=C(O)CNC(=O)c1ccccc1I
inactive: outcome [1] | outcome [2] | outcome [3] | outcome [4] | outcome [5] | outcome [6] | outcome [7] | outcome [8] | Potency [9] | outcome [10]

CCCCCCCCCCC(CO)CCCCCCCC (stereo not given)
inactive: outcome [1] | outcome [2] | outcome [3] | outcome [4] | outcome [5] | outcome [6] | outcome [7] | outcome [8] | Potency [9] | outcome [10]

CC1(C)S[C@@H]2[C@H](N=CN3CCCCCC3)C(=O)N2[C@H]1C(=O)O
inactive: outcome [1] | outcome [2] | outcome [3] | outcome [4] | outcome [5] | outcome [6] | outcome [7] | outcome [8] | Potency [9] | outcome [10]

CC(O)CCCCn1c(=O)c2c(ncn2C)n(C)c1=O (stereo not given)
inactive: outcome [1] | outcome [2] | outcome [3] | outcome [4] | outcome [5] | outcome [6] | outcome [7] | outcome [8] | Potency [9] | outcome [10]

CN[C@@H]1[C@H](O)[C@H](NC)[C@H]2O[C@@]3(O)C(=O)C[C@@H](C)O[C@H]3O[C@@H]2[C@H]1O
inactive: outcome [1] | outcome [2] | outcome [3] | outcome [4] | outcome [5] | outcome [6] | outcome [7] | outcome [8] | Potency [9] | outcome [10]

Cc1ccsc1C(=CCCN1CCC[C@@H](C(=O)O)C1)c1sccc1C
inactive: outcome [1] | outcome [2] | outcome [3] | outcome [4] | outcome [5] | outcome [6] | outcome [7] | outcome [8] | Potency [9] | outcome [10]

COC(=O)N/N=C/c1c[n+]([O-])c2ccccc2[n+]1[O-]
inactive: outcome [1] | outcome [2] | outcome [3] | outcome [4] | outcome [5] | outcome [6] | outcome [7] | outcome [8] | Potency [9] | outcome [10]

CC[C@]12CCCN3CCc4c(n(c5ccccc45)[C@@](O)(C(=O)OC)C1)[C@@H]32
inactive: outcome [1] | outcome [2] | outcome [3] | outcome [4] | outcome [5] | outcome [6] | outcome [7] | outcome [8] | Potency [9] | outcome [10]

CC1(C)S[C@@H]2[C@H](NC(=O)C(C(=O)O)c3ccccc3)C(=O)N2[C@H]1C(=O)O (stereo not given in full)
inactive: outcome [1] | outcome [2] | outcome [3] | outcome [4] | outcome [5] | outcome [6] | outcome [7] | outcome [8] | Potency [9] | outcome [10]

NC(N)=NCCN1CCCCCCC1
inactive: activity change, negative = cytotoxicity [1] 12.9% [at 0.597 µM] | activity change, negative = cytotoxicity [2] 9.99% [at 0.462 µM] | activity change, negative = cytotoxicity [3] -2.11% [at 0.462 µM] | activity change, negative = cytotoxicity [4] -2.55% [at 0.462 µM] | activity change, negative = cytotoxicity [5] -4.19% [at 0.462 µM] | activity change, negative = cytotoxicity [6] 0.1% [at 0.462 µM] | activity change, negative = cytotoxicity [7] -4.03% [at 0.462 µM] | activity change, negative = cytotoxicity [8] -3.39% [at 0.462 µM] | activity change, negative = cytotoxicity [9] -3.97% [at 0.462 µM] | activity change, negative = cytotoxicity [10] 8.5% [at 0.462 µM]

O=C1C(c2[nH]c3ccccc3c2O)=Nc2ccccc21
inactive: outcome [1] | outcome [2] | outcome [3] | outcome [4] | outcome [5] | outcome [6] | outcome [7] | outcome [8] | Potency [9] | outcome [10]

C=CCSCC1Nc2cc(Cl)c(S(N)(=O)=O)cc2S(=O)(=O)N1 (stereo not given)
inactive: outcome [1] | outcome [2] | outcome [3] | outcome [4] | outcome [5] | outcome [6] | outcome [7] | outcome [8] | Potency [9] | outcome [10]

CC(C)(C)NCC(O)COc1cccc2c1CCC(=O)N2 (stereo not given)
inactive: outcome [1] | outcome [2] | outcome [3] | outcome [4] | outcome [5] | outcome [6] | outcome [7] | outcome [8] | Potency [9] | outcome [10]

NC(=O)CCCCC1CCSS1 (stereo not given)
inactive: outcome [1] | outcome [2] | outcome [3] | outcome [4] | outcome [5] | outcome [6] | outcome [7] | outcome [8] | Potency [9] | outcome [10]

COc1ccc(-c2cc(=O)c3c(O)cc(O[C@@H]4O[C@H](CO[C@@H]5O[C@@H](C)[C@H](O)[C@@H](O)[C@H]5O)[C@@H](O)[C@H](O)[C@H]4O)cc3o2)cc1O
inactive: outcome [1] | outcome [2] | outcome [3] | outcome [4] | outcome [5] | outcome [6] | outcome [7] | outcome [8] | Potency [9] | outcome [10]

COc1ccccc1Oc1c(NS(=O)(=O)c2ccc(C(C)(C)C)cc2)nc(-c2ncccn2)nc1OCCO
inactive: outcome [1] | outcome [2] | outcome [3] | outcome [4] | outcome [5] | outcome [6] | outcome [7] | outcome [8] | Potency [9] | outcome [10]
